Common to all, as to experiment: log2 ratio of Biotin-Ahx-Ub-VS probe labelling (fragment/DMSO); higher = less target engagement (more negative = stronger competition), active = hit call of the paper (q ≤ 0.05, log2 ratio ≤ -1)
Holding throughout (conditions): compound concentration: 200 uM; treatment time: 3 h

In one assay the target is T1, USP42 (UniProt Q9H9J4).
T1 sequence (whole entry): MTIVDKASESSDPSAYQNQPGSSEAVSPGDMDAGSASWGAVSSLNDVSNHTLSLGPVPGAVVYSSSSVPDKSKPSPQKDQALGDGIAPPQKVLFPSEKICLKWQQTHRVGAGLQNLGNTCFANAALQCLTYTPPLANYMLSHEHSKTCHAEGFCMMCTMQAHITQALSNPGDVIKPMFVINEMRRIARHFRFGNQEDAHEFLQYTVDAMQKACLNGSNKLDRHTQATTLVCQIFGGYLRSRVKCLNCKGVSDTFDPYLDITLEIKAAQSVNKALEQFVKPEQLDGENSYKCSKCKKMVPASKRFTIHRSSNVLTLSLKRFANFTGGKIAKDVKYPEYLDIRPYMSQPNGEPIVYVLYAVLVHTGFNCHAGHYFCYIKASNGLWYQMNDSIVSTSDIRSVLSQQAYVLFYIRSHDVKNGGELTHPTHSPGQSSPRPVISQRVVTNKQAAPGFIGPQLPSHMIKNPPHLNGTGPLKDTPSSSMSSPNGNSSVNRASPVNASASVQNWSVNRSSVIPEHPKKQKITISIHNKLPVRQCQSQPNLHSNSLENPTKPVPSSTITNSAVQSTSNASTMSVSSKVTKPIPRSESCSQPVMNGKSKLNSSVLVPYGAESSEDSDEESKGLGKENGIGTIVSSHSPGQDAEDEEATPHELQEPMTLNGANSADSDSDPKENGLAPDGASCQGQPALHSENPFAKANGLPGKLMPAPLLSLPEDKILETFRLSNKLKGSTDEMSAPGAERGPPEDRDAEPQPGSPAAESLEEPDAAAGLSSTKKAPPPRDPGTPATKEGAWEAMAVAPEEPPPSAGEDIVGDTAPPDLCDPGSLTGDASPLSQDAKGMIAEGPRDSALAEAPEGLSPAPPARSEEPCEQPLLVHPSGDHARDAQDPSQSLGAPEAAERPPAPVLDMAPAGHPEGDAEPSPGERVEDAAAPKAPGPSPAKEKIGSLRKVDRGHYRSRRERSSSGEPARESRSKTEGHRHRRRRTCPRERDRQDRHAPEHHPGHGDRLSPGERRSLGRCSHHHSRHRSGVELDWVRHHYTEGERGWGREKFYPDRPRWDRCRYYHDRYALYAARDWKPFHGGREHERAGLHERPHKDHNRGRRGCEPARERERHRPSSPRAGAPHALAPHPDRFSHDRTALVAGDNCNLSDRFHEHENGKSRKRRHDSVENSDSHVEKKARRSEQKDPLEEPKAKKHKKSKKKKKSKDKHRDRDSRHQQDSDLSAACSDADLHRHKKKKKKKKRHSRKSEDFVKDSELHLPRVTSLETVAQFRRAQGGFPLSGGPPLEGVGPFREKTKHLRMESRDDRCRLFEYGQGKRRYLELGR
Put shortly:
(§1)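 HEK293T lysate, 495 µg per sample in Tris/CHAPS/IGEPAL buffer with protease inhibitors, was treated in triplicate with fragment at 200 µM or vehicle for 3 h and then with Biotin-Ahx-Ub-VS at 0.5 µM final for 1 h. Labelled DUBs were NeutrAvidin-enriched, digested with LysC and trypsin, and run by diaPASEF LC-MS/MS. Spectronaut label-free quantities were global-median-normalised, and values are average log2 fragment/vehicle ratios by unpaired t-test on proteins with ≥2 unique peptides.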

The target of another assay is USP46 (UniProt P62068). Put shortly: as §1
In another assay the target is T2, USP47 (UniProt Q96K76).
T2 sequence (whole entry): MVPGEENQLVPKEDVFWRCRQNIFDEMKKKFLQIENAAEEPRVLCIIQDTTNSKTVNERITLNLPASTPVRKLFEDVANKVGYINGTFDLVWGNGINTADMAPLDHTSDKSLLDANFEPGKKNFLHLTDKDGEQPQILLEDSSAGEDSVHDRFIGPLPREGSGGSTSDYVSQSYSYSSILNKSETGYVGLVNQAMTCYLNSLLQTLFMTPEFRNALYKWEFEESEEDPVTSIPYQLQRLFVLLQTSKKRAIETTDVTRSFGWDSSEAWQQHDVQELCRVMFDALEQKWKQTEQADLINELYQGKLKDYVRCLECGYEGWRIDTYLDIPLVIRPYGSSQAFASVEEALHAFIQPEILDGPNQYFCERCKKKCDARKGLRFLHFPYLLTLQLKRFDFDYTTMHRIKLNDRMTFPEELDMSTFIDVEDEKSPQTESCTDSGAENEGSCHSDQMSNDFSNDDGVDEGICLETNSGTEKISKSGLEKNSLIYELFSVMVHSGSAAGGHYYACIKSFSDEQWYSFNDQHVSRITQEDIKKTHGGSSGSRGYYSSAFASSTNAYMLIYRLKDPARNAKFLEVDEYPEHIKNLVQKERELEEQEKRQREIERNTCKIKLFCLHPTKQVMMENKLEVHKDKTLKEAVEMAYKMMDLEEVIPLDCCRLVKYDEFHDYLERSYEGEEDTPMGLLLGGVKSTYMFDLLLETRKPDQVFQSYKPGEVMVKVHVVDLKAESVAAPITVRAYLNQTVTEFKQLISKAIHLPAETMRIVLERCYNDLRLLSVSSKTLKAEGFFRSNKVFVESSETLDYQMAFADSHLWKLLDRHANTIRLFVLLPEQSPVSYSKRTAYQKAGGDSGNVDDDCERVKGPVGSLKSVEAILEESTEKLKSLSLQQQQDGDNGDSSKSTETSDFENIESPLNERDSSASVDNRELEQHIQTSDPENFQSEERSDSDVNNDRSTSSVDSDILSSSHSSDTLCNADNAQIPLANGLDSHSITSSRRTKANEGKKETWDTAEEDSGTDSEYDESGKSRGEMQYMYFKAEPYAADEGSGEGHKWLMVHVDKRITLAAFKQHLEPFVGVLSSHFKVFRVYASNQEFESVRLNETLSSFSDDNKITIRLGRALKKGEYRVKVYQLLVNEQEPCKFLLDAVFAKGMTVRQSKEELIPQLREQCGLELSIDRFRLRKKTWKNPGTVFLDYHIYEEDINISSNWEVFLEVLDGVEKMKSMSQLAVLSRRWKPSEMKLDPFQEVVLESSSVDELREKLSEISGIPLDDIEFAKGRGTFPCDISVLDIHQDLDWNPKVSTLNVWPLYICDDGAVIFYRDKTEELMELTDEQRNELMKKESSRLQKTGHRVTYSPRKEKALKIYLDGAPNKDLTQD
Put shortly: as §1

The target in the next assay is T3, USP48 (UniProt Q86UV5).
T3 sequence (whole entry): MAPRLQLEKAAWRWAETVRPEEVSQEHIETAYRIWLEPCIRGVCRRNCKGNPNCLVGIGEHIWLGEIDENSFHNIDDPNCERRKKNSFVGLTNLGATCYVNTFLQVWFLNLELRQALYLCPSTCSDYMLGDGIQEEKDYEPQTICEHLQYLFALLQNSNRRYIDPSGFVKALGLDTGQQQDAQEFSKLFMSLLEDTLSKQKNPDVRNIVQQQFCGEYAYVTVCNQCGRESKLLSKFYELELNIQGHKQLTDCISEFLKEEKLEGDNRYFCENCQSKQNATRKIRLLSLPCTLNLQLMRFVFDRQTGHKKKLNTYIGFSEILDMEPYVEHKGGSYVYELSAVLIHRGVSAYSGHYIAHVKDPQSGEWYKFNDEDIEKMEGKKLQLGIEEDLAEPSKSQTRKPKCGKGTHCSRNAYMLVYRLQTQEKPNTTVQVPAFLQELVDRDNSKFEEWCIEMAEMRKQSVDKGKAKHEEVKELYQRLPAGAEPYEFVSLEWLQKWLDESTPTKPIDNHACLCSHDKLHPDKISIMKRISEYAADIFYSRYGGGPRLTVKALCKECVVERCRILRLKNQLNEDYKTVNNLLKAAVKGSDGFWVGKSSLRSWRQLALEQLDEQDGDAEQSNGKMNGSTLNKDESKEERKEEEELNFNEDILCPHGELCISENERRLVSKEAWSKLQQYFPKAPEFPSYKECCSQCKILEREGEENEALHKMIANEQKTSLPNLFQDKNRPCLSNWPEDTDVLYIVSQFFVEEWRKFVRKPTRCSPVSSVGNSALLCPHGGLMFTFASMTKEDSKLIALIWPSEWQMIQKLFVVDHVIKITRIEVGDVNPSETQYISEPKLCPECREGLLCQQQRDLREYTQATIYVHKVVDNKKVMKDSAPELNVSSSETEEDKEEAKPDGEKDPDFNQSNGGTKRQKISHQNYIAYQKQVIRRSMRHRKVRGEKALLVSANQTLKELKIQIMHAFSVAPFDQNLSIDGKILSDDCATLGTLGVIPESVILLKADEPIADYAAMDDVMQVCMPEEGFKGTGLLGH
In short, it runs like this: as §1

The next assay has as its target T4, USP5 (UniProt P45974).
T4 sequence (whole entry): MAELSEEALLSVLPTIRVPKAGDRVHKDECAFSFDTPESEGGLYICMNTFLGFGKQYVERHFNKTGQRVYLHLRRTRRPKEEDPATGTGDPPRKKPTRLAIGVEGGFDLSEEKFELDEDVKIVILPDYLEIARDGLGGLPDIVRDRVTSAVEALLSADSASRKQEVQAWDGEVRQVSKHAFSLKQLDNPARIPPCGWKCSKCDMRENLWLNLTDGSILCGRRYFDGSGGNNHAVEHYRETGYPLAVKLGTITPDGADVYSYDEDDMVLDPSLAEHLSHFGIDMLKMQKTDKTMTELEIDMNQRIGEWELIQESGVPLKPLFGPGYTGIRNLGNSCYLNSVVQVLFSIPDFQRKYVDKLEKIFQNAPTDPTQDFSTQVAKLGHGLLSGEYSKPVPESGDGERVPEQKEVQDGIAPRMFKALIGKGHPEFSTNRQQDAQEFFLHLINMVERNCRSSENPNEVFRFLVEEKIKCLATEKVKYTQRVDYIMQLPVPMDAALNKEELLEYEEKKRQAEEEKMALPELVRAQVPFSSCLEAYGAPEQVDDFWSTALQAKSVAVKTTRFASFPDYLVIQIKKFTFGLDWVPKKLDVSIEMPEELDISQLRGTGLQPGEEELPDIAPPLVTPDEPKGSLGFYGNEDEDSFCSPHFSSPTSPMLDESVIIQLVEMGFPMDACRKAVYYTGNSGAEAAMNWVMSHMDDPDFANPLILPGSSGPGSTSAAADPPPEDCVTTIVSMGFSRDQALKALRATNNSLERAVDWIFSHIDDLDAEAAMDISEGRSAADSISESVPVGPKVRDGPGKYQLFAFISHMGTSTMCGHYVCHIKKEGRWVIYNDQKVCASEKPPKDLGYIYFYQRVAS
In short, it runs like this:
as §1

The target of a further assay is USP54 (UniProt Q70EL1). In short, it runs like this: as §1
For a further assay, the target named is USP7 (UniProt Q93009). In short, it runs like this: as §1
A further assay deals with T5, USP8 (UniProt P40818).
T5 sequence (whole entry): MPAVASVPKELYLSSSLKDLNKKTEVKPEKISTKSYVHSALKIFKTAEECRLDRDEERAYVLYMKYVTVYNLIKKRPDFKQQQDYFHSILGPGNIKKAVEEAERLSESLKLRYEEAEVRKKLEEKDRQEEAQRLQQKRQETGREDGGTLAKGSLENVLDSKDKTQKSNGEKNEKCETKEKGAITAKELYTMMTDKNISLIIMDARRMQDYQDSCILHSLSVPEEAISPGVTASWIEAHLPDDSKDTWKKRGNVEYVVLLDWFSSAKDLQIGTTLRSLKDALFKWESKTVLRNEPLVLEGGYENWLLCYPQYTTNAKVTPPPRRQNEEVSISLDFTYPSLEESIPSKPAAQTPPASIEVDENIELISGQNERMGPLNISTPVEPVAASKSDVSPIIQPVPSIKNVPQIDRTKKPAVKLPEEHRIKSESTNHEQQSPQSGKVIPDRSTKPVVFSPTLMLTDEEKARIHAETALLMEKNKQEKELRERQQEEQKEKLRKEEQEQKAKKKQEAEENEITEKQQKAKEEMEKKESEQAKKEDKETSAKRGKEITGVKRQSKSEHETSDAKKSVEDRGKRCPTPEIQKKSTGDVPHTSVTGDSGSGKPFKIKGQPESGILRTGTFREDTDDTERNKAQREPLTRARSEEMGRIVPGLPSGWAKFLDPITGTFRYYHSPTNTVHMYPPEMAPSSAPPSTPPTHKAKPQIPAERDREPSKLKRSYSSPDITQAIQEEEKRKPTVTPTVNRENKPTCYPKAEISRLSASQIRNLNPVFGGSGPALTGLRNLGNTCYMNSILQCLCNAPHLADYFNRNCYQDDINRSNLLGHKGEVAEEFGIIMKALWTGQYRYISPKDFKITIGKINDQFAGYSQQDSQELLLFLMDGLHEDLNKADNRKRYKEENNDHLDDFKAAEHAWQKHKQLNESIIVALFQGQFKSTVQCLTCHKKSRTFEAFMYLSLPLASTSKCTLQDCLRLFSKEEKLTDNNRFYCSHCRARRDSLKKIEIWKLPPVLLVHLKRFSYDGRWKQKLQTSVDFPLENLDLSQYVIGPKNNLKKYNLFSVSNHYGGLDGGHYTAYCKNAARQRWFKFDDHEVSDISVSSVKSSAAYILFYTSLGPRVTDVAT
Put shortly: as §1

Another assay has as its target USP9X (UniProt Q93008). Put shortly: as §1
The next assay concerns the target UniProt O00487. In short, it runs like this: as §1

The results in this text go back to the supplement of paper PMC11732987, “Enantioselective OTUD7B fragment discovery through chemoproteomics screening and high-throughput optimisation” (Communications Chemistry, 2025).

A number with no mark means an inactive call.

Chain of USP46 (P62068 whole entry): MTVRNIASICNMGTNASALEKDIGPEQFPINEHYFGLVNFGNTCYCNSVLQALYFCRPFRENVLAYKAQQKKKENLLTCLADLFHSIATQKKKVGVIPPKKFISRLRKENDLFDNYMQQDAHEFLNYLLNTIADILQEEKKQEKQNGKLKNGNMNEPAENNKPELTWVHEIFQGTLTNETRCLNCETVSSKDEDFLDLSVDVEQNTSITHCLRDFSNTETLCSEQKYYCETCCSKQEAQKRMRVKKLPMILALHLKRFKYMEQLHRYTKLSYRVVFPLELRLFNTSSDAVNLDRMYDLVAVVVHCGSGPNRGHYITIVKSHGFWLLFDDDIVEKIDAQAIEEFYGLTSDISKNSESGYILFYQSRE
Chain of USP54 (Q70EL1 whole entry): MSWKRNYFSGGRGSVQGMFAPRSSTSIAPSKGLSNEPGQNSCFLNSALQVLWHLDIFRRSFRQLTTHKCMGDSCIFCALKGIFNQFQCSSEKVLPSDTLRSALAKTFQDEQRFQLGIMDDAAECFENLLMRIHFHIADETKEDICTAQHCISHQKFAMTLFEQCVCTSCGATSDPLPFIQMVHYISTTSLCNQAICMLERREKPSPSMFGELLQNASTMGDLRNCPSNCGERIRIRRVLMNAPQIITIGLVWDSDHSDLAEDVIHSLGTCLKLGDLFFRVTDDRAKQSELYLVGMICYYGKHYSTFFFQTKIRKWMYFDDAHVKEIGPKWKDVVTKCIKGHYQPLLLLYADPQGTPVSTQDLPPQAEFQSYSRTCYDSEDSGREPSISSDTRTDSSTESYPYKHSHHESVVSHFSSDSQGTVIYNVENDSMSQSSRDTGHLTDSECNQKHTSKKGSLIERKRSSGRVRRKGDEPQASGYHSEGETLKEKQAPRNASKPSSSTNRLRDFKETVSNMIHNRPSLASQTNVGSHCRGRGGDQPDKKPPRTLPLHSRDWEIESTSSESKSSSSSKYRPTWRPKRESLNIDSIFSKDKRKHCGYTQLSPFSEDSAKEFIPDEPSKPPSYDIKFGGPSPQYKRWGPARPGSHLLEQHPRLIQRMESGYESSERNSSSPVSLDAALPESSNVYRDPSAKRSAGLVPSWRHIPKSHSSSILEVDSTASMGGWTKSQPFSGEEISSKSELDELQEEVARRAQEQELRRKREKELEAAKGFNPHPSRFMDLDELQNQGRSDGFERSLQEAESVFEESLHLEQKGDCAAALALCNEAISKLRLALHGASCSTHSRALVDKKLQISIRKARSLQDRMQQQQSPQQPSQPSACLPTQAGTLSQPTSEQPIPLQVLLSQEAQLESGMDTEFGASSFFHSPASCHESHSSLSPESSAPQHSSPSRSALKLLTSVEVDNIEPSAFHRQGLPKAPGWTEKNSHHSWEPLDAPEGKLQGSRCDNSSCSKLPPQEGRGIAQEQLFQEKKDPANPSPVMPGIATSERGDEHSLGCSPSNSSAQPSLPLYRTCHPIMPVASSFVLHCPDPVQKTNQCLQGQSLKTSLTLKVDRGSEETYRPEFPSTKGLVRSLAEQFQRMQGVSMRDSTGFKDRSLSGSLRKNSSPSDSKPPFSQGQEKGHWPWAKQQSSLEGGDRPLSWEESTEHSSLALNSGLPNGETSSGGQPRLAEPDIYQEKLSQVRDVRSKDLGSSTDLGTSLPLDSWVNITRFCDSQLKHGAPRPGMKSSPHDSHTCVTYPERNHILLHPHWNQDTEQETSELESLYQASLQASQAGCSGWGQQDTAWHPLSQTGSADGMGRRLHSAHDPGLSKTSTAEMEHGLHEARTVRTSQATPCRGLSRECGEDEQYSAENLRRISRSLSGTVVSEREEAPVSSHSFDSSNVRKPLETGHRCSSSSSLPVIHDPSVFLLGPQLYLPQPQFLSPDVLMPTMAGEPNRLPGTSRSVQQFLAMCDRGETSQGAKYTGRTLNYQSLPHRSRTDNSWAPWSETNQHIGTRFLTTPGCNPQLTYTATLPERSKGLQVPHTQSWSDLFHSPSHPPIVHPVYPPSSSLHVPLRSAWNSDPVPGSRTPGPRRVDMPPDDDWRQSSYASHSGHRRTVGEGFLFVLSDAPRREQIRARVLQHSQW
Chain of USP9X (Q93008 whole entry): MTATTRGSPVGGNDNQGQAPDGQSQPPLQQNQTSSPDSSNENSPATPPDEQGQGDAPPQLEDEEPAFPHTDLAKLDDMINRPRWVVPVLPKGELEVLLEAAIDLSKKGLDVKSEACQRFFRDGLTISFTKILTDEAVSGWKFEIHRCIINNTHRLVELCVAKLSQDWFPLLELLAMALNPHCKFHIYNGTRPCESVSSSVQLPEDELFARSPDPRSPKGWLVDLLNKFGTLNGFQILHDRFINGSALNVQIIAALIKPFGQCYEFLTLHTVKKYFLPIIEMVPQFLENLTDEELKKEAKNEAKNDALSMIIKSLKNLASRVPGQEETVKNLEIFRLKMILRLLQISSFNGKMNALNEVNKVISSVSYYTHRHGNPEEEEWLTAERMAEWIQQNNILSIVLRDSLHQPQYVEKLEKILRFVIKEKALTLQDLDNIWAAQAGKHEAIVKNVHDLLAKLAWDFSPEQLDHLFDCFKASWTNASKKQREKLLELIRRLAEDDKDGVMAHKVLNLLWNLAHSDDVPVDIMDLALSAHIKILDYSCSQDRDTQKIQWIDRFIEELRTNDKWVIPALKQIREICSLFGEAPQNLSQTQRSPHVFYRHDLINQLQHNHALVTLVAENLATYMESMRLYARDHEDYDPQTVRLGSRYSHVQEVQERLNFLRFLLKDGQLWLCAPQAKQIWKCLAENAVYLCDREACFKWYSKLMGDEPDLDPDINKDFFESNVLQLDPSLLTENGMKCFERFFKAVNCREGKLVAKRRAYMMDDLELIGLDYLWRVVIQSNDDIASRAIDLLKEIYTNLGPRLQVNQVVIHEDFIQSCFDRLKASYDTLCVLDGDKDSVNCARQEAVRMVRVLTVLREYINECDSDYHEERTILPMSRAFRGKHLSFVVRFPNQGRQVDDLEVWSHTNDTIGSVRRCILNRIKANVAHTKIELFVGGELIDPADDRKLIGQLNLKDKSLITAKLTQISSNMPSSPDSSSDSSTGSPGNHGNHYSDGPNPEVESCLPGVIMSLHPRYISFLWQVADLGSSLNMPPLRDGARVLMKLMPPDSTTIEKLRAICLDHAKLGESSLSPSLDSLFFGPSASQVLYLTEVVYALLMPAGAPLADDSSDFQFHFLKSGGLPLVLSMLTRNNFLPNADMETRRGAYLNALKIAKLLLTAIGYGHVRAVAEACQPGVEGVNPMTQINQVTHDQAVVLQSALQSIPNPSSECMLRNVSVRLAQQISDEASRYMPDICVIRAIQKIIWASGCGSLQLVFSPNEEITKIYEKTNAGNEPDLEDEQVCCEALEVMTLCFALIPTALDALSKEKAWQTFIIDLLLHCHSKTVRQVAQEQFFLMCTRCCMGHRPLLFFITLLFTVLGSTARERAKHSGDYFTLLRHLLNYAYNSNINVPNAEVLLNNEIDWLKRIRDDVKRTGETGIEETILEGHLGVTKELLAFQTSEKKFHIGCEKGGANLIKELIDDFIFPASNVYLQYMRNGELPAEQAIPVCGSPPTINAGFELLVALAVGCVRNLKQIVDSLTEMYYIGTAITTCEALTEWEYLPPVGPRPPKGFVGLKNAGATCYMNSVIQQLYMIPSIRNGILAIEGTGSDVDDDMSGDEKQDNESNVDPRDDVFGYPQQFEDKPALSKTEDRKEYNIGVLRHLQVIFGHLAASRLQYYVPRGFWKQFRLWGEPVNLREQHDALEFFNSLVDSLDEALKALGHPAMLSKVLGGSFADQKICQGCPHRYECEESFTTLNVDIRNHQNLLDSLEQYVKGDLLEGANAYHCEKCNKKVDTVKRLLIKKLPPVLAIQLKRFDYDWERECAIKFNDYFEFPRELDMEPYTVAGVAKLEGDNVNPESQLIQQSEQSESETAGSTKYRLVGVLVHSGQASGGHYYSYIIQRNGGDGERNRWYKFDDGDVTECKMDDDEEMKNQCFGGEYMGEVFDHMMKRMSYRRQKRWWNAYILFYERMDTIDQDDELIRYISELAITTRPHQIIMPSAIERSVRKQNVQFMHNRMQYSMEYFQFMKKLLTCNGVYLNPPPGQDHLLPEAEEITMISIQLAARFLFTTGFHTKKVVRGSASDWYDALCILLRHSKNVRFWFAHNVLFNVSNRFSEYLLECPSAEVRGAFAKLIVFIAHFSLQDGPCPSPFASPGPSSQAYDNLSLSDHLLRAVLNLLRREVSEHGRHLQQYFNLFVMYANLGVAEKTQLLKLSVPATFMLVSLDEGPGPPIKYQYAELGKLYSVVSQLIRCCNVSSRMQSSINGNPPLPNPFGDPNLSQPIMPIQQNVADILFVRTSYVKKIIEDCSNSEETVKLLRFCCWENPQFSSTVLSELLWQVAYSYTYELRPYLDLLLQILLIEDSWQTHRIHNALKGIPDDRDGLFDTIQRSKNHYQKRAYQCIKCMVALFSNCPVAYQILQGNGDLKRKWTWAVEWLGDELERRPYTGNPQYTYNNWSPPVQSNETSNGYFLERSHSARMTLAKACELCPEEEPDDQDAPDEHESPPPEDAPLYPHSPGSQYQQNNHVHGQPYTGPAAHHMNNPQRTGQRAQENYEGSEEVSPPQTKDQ
Chain of UniProt O00487 (O00487 whole entry): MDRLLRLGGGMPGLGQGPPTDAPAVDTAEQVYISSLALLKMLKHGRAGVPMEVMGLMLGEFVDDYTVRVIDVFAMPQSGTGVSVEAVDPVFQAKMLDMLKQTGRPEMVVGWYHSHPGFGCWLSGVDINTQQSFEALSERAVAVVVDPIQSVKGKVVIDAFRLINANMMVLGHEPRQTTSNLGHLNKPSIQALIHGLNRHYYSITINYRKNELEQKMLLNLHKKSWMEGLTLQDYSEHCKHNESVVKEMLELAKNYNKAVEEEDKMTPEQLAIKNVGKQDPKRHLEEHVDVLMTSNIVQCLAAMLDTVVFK

Take `Cn1cc(CN(Cc2ccc(Cl)cc2)C(=O)CCl)cn1`: the “log2 ratio of Biotin-Ahx-Ub-VS probe labelling” value (“log2 ratio” below) with USP42 was 0.553; in the assay with USP46, -0.635; with USP47, -1.45 (active); in the assay with USP48 it was -0.598; with USP5, 0.00584; with USP54 it was -0.648. Moreover, the “log2 ratio” value with USP7 was -3.08 (active); with USP8, 0.0316; in the assay with USP9X it was -0.441; with UniProt O00487 it was 0.0261.
As to `O=C(CCl)Nc1nnc(CC(F)(F)F)o1`, the “log2 ratio” value in the assay with USP42 was -0.117; in the assay with USP46, 0.083; with USP47, 0.172; in the assay with USP48, -0.236; with USP5 it was 0.0095; with USP54, 0.782. The “log2 ratio” value was -0.136 with USP7, -0.263 in the assay with USP8, -0.134 with USP9X and -0.296 with UniProt O00487.
